TDP1 cell noCPT: qHTS for Inhibitors of human tyrosyl-DNA phosphodiesterase 1 (TDP1): qHTS in cells in absence of CPT; DT40 Tdp1-/- hTDP1 cells, no CPT, ATP luminescence, 48 h; Potency, µM (highest dose often 46.2 µM), inactives show top-dose activity change, negative = growth inhibition, actives largely listed as inhibitors; 420,000 compounds, 15% hits; note: potency is the fitted concentration of half-maximal effect; nearly all actives have a fitted effect of over 55% in size
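Readout: luminescence from CellTiter-Glo after 30 min in the dark at RT. Cells: DT40 Tdp1-/- with stable hTDP1, 400/well. Exposure: compounds alone, ≥48 hr, 37 °C.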
Six1-Eya2 blk: qHTS Assay for Inhibitors of the Six1/Eya2 Interaction. Homeobox protein SIX1 (Homo sapiens) + Protein phosphatase EYA2 (Homo sapiens), …. AlphaScreen GST-Six1/His-Eya2 binding, biochemical; hits give low values. activity change, % (concentration not given with the values). 360,000 compounds, 0.56% hits. AID 651725, 2012; in the data active = activity change below about -65%; inconclusive = mostly about -30% to -63%
Target sequence (O00167 whole entry, looked up): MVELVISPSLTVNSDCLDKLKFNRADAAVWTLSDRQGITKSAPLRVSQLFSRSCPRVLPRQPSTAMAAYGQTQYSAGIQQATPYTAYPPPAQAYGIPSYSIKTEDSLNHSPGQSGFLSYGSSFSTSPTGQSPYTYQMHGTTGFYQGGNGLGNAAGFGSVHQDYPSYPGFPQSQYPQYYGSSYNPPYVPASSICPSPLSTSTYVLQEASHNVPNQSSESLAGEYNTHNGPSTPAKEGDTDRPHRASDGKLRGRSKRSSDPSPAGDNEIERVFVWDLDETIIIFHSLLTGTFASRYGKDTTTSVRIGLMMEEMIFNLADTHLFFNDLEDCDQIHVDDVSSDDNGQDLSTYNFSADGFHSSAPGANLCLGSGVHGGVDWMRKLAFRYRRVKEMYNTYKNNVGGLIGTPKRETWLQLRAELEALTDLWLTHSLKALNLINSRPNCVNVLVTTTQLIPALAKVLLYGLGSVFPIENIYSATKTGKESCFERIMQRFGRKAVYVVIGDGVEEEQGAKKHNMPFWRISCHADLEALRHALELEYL
Target sequence (Q15475 whole entry, looked up): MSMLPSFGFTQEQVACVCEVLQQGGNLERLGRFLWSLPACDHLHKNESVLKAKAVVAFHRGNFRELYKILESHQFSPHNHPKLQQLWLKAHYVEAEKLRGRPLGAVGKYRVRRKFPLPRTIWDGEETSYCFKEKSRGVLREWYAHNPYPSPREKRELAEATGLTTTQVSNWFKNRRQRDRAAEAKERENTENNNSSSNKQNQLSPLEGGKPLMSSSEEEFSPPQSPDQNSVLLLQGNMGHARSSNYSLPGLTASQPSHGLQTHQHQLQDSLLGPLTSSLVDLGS
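Homogeneous AlphaScreen proximity assay pairing GST-Six1 with His-tagged Eya2 (added as 5X mix: 250 nM and 500 nM) in 50 mM Tris pH 8.0, 300 mM NaCl, 1 mM TCEP. Glutathione donor and nickel acceptor beads; 1 h, 37 °C, dark.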
CtBP-E1A blk: qHTS Assay for Inhibitors of the CtBP/E1A Interaction; CtBP / adenovirus E1A interaction (AlphaScreen); AlphaScreen GST-E1A/His-CtBP binding, 1536-well; hits give low values; activity change, % (concentration not given with the values); 340,000 compounds, 0.49% hits; AID 651724, 2012; in the data active = activity change below about -65%; inconclusive = mostly about -30% to -63%
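Homogeneous bead-based format: GST-tagged E1A captured on glutathione donor beads, His-tagged CtBP on nickel acceptor beads; compounds precede bead addition by 2 h at 37 °C.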
IL1B secr inh: qHTS for Inhibitors of Inflammasome Signaling: IL-1-beta AlphaLISA Primary Screen | THP-1 LPS/ATP IL-1B secretion, AlphaLISA, 16 h; hits give low values | activity change, % at 57.5 µM | 360,000 compounds, 4.7% hits | AID 743279, 2014; in the data active = activity change below about -50%; inconclusive = mostly about -30% to -49%
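Secreted IL-1B measured by AlphaLISA bead assay after 16 h compound exposure of THP-1 cells; compounds (final up to 57.5 uM) added 1 h before LPS (250 ng/mL) and ATP (1.25 mM) stimulation; lower signal means less secretion.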
TDP1 inh: qHTS Assay for Inhibitors of Tyrosyl-DNA Phosphodiesterase (TDP1) | Tyrosyl-DNA phosphodiesterase 1 (Homo sapiens), Q9NUW8 | recombinant TDP1, AlphaScreen DNA substrate cleavage | Potency, µM (highest dose often 130 µM), for inactives: at the top dose activity change, negative = inhibition, most hits filed as inhibitors | 350,000 compounds, 0.28% hits | AID 485290, 2010; note: potency is the fitted concentration of half-maximal effect; nearly all actives have a fitted effect of over 40% in size
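Tdp1 1 nM final; 15 min RT w/ cpd; substrate 15 nM, 5 min; beads 10 ug/ml, 10 min; AlphaScreen read. Neg ctrl: no enzyme.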
TDP1 cell CPT: qHTS for Inhibitors of human tyrosyl-DNA phosphodiesterase 1 (TDP1): qHTS in cells in presence of CPT. AID 686979, 2013. Potency, µM (doses to about 46.2 µM), for inactives: top-dose activity change, negative = growth inhibition, usual class: inhibitors. 420,000 compounds, 12% hits. chicken DT40 Tdp1-/-;hTDP1 cells + 20 nM CPT, ATP luminescence, 48 h; note: potency is the fitted concentration of half-maximal effect; nearly all actives have a fitted effect of over 55% in size
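Cell growth measured by CellTiter-Glo luminescence after a minimum 48 h, 37 C compound exposure with 20 nM CPT in Tdp1-knockout DT40 cells stably expressing hTDP1, seeded 400/well; qHTS titration format.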
An asterisk follows results filed as active; ? = inconclusive; . = not tested or not shown. An excerpt weighted towards active compounds, which were near 18% of everything screened. Unless noted, calls come from the whole dose curve; as a rule, active = well fitted curve in the direction sought with a large enough effect; inconclusive = small, poorly fitted or top-dose-only effect, or another doubt; inactive = no such curve, though single readings can be large; an effect the other way counts as inactive or inconclusive. % is set by controls: 0 for no effect and ±100 for the full control effect.

SMILES	TDP1 cell noCPT	Six1-Eya2 blk	CtBP-E1A blk	IL1B secr inh	TDP1 inh	TDP1 cell CPT
Cc1ccc(-c2c[n+]3c(n2-c2ccccc2)SCC3)cc1	2.3µM*	5	-1	-2	.	3.3µM*
Cc1cc(C)c(C(=O)NC2CC(C)(C)Cc3c2cnn3-c2cccc(F)c2)[nH]1 (stereo not given)	?	-10	-3	-4	7%	?
C=CCN(c1nc(C)c(Br)c(OC)n1)S(=O)(=O)c1ccc(C)cc1	-37%	10	11	18	50µM*	-14%
Cc1nc(C)n(CC(=O)NCC2Cc3cc(-c4cccc(OC(F)(F)F)c4)ccc3O2)n1 (stereo not given)	0.018µM*	.	.	.	.	-91%
Cc1c(C(=O)NCCCN2CCOCC2)sc2ncnc(N3CCN(c4ccccc4)CC3)c12	21µM*	-5	-15	?	2%	16µM*
O=C(Nc1ccccc1)c1ccc(CN2CCC(Cc3ccccc3)CC2)cc1	?	-1	-1	-19	.	?
CCOC(=O)c1c(-c2ccccc2)csc1NC(=O)C(C)NCc1ccco1 (stereo not given)	?	-8	-5	0	5%	18µM*
Cc1nc2c(cnn2CCO)c(=O)[nH]1	-5%	-2	-9	12	.	24%
COc1ccc(N(CC(=O)N2CCN(c3ccccc3)CC2)S(=O)(=O)c2c(C)noc2C)cc1	?	-10	-5	-14	4%	?
COc1ccc2nc(Nc3ccccc3OC)sc2c1	21µM*	-9	-4	-8	3%	?
O=C(c1ccoc1)N1CCC2(CC1)Oc1ccc(F)cc1C(=O)C21CC(c2cccnc2)=NO1 (stereo not given)	?	-1	3	-17	4%	?
COc1cccc(CNC(=O)C23CN(Cc4ccccc4)CC2C(c2ccc([N+](=O)[O-])cc2)=NO3)c1 (stereo not given)	?	-24	-27	-13	11%	?
Cc1ccc(S(=O)(=O)N2CCN(CC(O)c3ccccc3)CC2)cc1C (stereo not given)	-2%	0	-2	-18	5%	-13%
COc1cccc(NC(=O)N(C2CCCCC2)C(C)c2cccs2)c1 (stereo not given)	13µM*	0	4	2	-2%	10µM*
CCOC(=O)CSc1nc2ccc(NC(=O)c3ccccc3F)cc2s1	-9%	.	.	.	-3%	-21%
CC(C)[C@@H](C(=O)NC1CCN(Cc2ccccc2)CC1)N1C(=O)N2CCc3c([nH]c4ccccc34)[C@@]2(C)C1=O	13µM*	-26	?	?	.	18µM*
CCOC(=O)[C@H]1[C@H]2COc3cc(OC)ccc3[C@@H]2N2C(=O)c3c(C)cc(C)cc3NC(=O)[C@@]12C	?	-3	-17	-3	3%	?
CCOC(=O)c1c(N)c(C#N)cn1-c1ccccc1	1%	-4	0	-5	3%	-30%
Cc1cc(N2C(=O)C=CC2=O)c([N+](=O)[O-])cc1C	1.8µM*	-17	?	-3	6%	0.82µM*
N=C(N=C(N)N)N1CCc2ccccc21	13µM*	-16	2	-8	3%	?

Source: PubChem
